Here are results for 28 molecules from PubChem BioAssay (NCATS).

Results filed as inconclusive are left out. The source made the active and inactive calls. Calls come from the whole dose curve; as a rule, active = well fitted cell-killing curve with a large enough effect; inconclusive = small, poorly fitted or top-dose-only effect, or effect the other way; inactive = no such curve, though single readings can be large or run the other way.

Test [1] can be described thus: Quantitative High-Throughput drug screen in 47 multiple myeloma cell lines against the NCATS MIPE library collection: PE2_PLB cell viability assay (AID 1919869). Note: nearly all actives have a fitted effect of over 35% in size. The procedure, abridged: (§1)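 qHTS format: cells plated (500/well), pin-dosed with MIPE 4.0 compounds, kept 48 h at 37 °C. Readout was CellTiter-Glo luminescence, median RLU.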
A short description of test [2]: Quantitative High-Throughput drug screen in 47 multiple myeloma cell lines against the NCATS MIPE library collection: RPMI8226_ATCC cell viability assay (AID 1919871). Note: nearly all actives have a fitted effect of over 30% in size. The procedure, abridged:
as §1

Test [3] in a line: Quantitative High-Throughput drug screen in 47 multiple myeloma cell lines against the NCATS MIPE library collection: XG1_PLB cell viability assay (AID 1919866). Note: nearly all actives have a fitted effect of over 35% in size. The procedure, abridged: as §1
Test [4] can be described thus: Quantitative High-Throughput drug screen in 47 multiple myeloma cell lines against the NCATS MIPE library collection: PCM6_Riken cell viability assay (AID 1919870). Note: nearly all actives have a fitted effect of over 30% in size. The procedure, abridged: as §1
Test [5] can be described thus: Quantitative High-Throughput drug screen in 47 multiple myeloma cell lines against the NCATS MIPE library collection: VP6_DJ cell viability assay (AID 1919867). Note: nearly all actives have a fitted effect of over 40% in size. The procedure, abridged: as §1
The nature of test [6]: Quantitative High-Throughput drug screen in 47 multiple myeloma cell lines against the NCATS MIPE library collection: OPM2_DSMZ cell viability assay (AID 1919872). Note: nearly all actives have a fitted effect of over 30% in size. The procedure, abridged: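 CellTiter-Glo ATP luminescence gave viability after 48 h compound treatment at 37C of 500 multiple myeloma cells per well. Normalisation used DMSO-only wells as 100% and media-only wells as 0% viability; primary qHTS of approved and investigational drugs.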

The nature of test [7]: Quantitative High-Throughput drug screen in 47 multiple myeloma cell lines against the NCATS MIPE library collection: UTMC2_PLB cell viability assay (AID 1919868). Note: nearly all actives have a fitted effect of over 55% in size. The following applies: CellTiter-Glo ATP luminescence, 48 h; viability (% of DMSO control): at 45.8 µM (top of the series). An outline of the steps: as §1
In general terms: ATP-based viability assays read luminescence as a measure of living cells.
Potency is the fitted concentration of half-maximal effect.

For the molecule `CC(C)(OCc1nn(Cc2ccccc2)c2ccccc12)C(=O)O`, the Potency result in test [1] and in test [2] was “inactive” each time.
With `CC[C@H](NC(=O)[C@H](C)NC)C(=O)N1C[C@@H](O)C[C@H]1Cc1c(-c2[nH]c3cc(F)ccc3c2C[C@H]2C[C@H](O)CN2C(=O)[C@H](CC)NC(=O)[C@H](C)NC)[nH]c2cc(F)ccc12`, the results for the Potency in test [3], in test [4] and in test [2] were 5.9 µM (active), 5.9 µM (active) and 1.32 µM (active), respectively.
For `CCC(c1ccc(O)cc1)C(CC)c1ccc(O)cc1` (stereo not drawn), the Potency result in test [5], in test [1], in test [2] and in test [6] was “inactive” throughout.
For `CCCCCCOC(=O)N=C(N)c1ccc(NCc2nc3cc(C(=O)N(CCC(=O)OCC)c4ccccn4)ccc3n2C)cc1`, the Potency was 13.2 µM (active) in test [1], 20.9 µM (active) in test [4] and 18.7 µM (active) in test [2].
For `CC(C)c1c(C(=O)Nc2ccccc2)c(-c2ccccc2)c(-c2ccc(F)cc2)n1CC[C@H](O)C[C@@H](O)CC(=O)O`, the Potency in test [3] was 13.2 µM (active); in test [1] it was 11.8 µM (active); in test [4], 16.6 µM (active); in test [2], 10.5 µM (active).
In the case of `COc1ccc(C=CC(=O)Nc2ccccc2C(=O)O)cc1OC`, the Potency in test [3] is 6.62 µM (active); in test [1], 14.8 µM (active). Besides, the Potency result in test [4], in test [2] and in test [6] was “inactive” in each case.
Consider `NS(=O)(=O)c1cc(Cl)c(Cl)c(S(N)(=O)=O)c1`, for which the Potency result in test [5], in test [1], in test [4], in test [2] and in test [6] was “inactive” throughout.
With `FC(F)(F)c1ccc(C=Cc2nc(COc3ccc(CCCCn4ccnn4)cc3)co2)cc1`, the Potency in test [7] was 83.3 nM (active); in test [4], 0.0118 µM (active).
For the molecule `CC(C)(C)c1[nH]cnc1C=c1[nH]c(=O)c(=Cc2ccccc2)[nH]c1=O`, the Potency result in test [6] was “inactive”.
With `C#C[C@]1(O)CC[C@H]2[C@H]3CCc4cc(OC)ccc4[C@H]3CC[C@@]21C`, the Potency in test [3] was 14.8 µM (active). Further, the Potency entry in test [6] is “inactive”.
With `Cc1cc(CS(=O)(=O)c2ccccc2)cc(OCc2ccc(CN3CCC[C@H]3CO)cc2)c1`, the Potency in test [5] was 0.296 µM (active). The Potency entry in test [6] was “inactive”.
`Cc1ccc2c(c1)C(=O)[C@]1(O)CCN(c3ccccc3)C1=N2`: the Potency entry in test [3], in test [1] and in test [4] was “inactive” throughout. For the same molecule, in test [7], the Potency was 4690 nM (active).
In the case of `CN(C)CCN(C)C(=O)c1ccc(NC(=O)Nc2ccc(-c3nc(N4CCOCC4)c4ccn(CC(F)(F)F)c4n3)cc2)cc1`, the Potency in test [5] is 0.0469 µM (active); in test [7], 7.4 nM (active); in test [1], 0.0074 µM (active); in test [2], 0.0833 µM (active); in test [6], 187 nM (active).
`O=C(O)Cc1cccc(OCCCN(Cc2cccc(C(F)(F)F)c2Cl)CC(c2ccccc2)c2ccccc2)c1`: the Potency is 16.6 µM (active) in test [5], 18.7 µM (active) in test [4] and 23.5 µM (active) in test [2].
`COc1cc2ncn(-c3cc(OCc4ccccc4S(C)(=O)=O)c(C#N)s3)c2cc1OC`: the Potency in test [1] was 1.05 µM (active). The Potency entry in test [4], in test [2] and in test [6] was “inactive” throughout.
In the case of `O=C1CN2Cc3c(ccc(Cl)c3Cl)N=C2N1`, the Potency entry in test [7] was “inactive”. In test [2], the Potency was 18.7 µM (active).
Turning to `Nc1ccn([C@@H]2O[C@H](CO)[C@@H](O)[C@H]2O)c(=O)n1`, the Potency entry in test [3], in test [4] and in test [6] was “inactive” throughout. In addition, the Potency in test [7] was 1 nM (active).
Take `Cn1cnc(-c2cc3nccc(Oc4ccc(NC(=S)NC(=O)Cc5ccccc5)cc4F)c3s2)c1`: the figures for the Potency in test [7] and in test [1] were 132 nM (active) and 13.2 µM (active), respectively.
For the molecule `Cc1nc(C(=O)NCC(=O)O)c(O)c2ccc(Oc3ccccc3)cc12`, the Potency result in test [7], in test [1], in test [2] and in test [6] was “inactive” throughout.
Regarding `Cc1nc2c([nH]1)CCN(C(=O)c1ccc(NC(=O)c3ccccc3-c3ccccc3)cc1)c1ccccc1-2`, the Potency result in test [3] and in test [6] was “inactive” throughout.
Regarding `C[C@@H](O)[C@H]1C(=O)N2C(C(=O)OCOC(=O)C(C)(C)C)=C(SC3CN(C4=NCCS4)C3)[C@H](C)[C@H]12`, the Potency result in test [5], in test [2] and in test [6] was “inactive” each time. Moreover, the Potency in test [4] is 23.5 µM (active).
Take `O=c1cc(-c2ccc(O)c(O)c2)oc2cc(O)cc(O)c12`: in test [5], the Potency is 11.8 µM (active). For the same molecule, the Potency entry in test [4] and in test [2] was “inactive” throughout.
Regarding `Cn1c(=O)c(Oc2ccc(F)cc2F)cc2cnc(NC3CCOCC3)nc21`, the Potency entry in test [6] is “inactive”.
Turning to `O=[N+]([O-])c1ccc(Nc2ccccc2-c2ccccc2)c2nonc12`, the Potency in test [1] is 20.9 µM (active).
Turning to `CC1CCN(c2cc(N3CCN(C)CC3)ccc2NC(=O)c2cc(C#N)c[nH]2)CC1`, in test [1], the Potency result was “inactive”. Moreover, the Potency in test [4] was 7.43 µM (active); in test [2], 18.7 µM (active).
Take `CN(C)CCN(Cc1ccc(Cl)cc1)c1ccccn1`: the Potency in test [5] is 20.9 µM (active); in test [7] it was 16600 nM (active). Moreover, the Potency entry in test [2] and in test [6] was “inactive” in each case.
In the case of `COc1ccc2ccc(=O)oc2c1CC=C(C)C`, the Potency result in test [1] and in test [4] was “inactive” each time.
On to `O=c1[nH]c(=O)n([C@H]2C[C@@H](O)[C@@H](CO)O2)cc1I`, for which the Potency result in test [3] and in test [1] was “inactive” in each case.
